The values below come from paper PMC5700166.

Holding throughout (experiment): protein-binding microarray (PBM); PBM: ~300 nM protein, 6 mM HEPES pH 7.8, 80 mM KCl, 0.5 mM EDTA, 0.5 mM EGTA, 6% glycerol, 35 ng/ul poly-dIdC, 1% milk, 1 h, room temperature; Ap Aiptasia and Nv Nematostella (sea anemones) / Co Capsaspora / Aq Amphimedon (sponge) / Dm Drosophila / Hu human; RHD is the Rel homology domain; high values mean tight binding
Details in all cases: dsDNA, one strand shown

The target of one experiment is T1, GST-Ap-NF-kB RHD (Exaiptasia pallida (Aiptasia), UniProt A0A913YAJ5 2-422).
T1 sequence: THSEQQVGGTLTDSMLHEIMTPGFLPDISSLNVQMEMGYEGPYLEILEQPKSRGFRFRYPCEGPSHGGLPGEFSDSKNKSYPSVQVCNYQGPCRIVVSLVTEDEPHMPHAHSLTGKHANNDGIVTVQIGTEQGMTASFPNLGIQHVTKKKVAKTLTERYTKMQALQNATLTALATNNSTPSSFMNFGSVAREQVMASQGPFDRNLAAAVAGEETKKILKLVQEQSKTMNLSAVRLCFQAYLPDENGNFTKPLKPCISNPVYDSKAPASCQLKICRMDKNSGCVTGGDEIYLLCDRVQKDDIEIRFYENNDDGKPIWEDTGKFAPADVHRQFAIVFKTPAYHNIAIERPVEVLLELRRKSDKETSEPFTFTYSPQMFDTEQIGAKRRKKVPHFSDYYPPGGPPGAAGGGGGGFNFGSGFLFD

In experiment [1] the target is T2, GST-Nv-NF-kB (Cys allele) (Nematostella vectensis, UniProt E5G601 2-411).
T2 sequence: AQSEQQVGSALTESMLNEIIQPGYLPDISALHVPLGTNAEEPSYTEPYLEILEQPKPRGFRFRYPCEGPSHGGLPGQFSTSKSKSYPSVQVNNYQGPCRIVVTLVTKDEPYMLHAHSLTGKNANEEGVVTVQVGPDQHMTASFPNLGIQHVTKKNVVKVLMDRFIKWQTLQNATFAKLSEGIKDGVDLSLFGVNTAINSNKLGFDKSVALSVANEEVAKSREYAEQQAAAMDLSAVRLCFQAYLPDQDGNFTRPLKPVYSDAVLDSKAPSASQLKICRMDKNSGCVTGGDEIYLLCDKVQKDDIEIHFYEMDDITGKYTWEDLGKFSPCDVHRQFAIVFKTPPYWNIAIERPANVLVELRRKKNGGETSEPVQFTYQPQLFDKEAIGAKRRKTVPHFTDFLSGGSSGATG

The target in experiment [2] is T3, GST-Nv-NF-kB (Ser allele) (Nematostella vectensis, UniProt A7UNT2 2-411).
T3 sequence: T2 sequence with Q21R, C66S, S207N, E215Q, V217A, E225K, A268E, D399E

For the next experiment, the target named is T4, GST-Co-NF-kB (Capsaspora owczarzaki, UniProt F1ARL5 200-546).
T4 sequence: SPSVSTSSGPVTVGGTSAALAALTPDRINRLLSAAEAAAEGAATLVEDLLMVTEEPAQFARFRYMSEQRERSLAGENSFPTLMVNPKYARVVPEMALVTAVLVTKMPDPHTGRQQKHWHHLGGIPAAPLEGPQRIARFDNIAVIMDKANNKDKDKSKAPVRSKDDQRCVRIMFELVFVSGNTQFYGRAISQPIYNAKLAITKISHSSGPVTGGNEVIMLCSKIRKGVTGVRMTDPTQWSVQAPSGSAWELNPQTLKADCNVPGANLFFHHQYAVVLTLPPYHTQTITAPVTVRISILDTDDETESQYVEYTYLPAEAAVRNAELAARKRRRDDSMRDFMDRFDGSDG

A further experiment concerns the target T5, GST-Dm-Relish (Drosophila melanogaster, UniProt Q94527 99-473).
T5 sequence: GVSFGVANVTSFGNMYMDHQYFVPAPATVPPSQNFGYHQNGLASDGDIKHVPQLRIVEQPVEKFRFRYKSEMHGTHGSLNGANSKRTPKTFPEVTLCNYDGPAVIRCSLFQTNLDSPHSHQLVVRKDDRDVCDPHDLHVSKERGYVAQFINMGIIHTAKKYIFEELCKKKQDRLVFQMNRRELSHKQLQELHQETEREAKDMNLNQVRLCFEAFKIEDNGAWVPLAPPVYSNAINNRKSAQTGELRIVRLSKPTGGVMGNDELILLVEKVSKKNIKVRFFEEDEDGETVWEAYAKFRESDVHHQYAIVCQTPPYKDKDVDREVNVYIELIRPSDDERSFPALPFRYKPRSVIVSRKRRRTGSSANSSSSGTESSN

A further experiment deals with T6, GST-Aq-NF-kB (Amphimedon queenslandica, UniProt A9Y5G7 2-389).
T6 sequence: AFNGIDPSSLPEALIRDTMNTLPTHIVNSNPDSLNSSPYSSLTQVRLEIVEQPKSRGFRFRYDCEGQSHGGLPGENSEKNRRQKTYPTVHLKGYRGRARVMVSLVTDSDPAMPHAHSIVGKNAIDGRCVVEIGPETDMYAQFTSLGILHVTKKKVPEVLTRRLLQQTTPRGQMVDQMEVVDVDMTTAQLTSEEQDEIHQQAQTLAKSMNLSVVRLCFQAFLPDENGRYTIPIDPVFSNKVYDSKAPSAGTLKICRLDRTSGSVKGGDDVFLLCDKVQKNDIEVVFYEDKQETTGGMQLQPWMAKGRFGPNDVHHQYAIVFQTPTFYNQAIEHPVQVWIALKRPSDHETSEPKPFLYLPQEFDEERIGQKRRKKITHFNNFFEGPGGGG

Another experiment deals with GST-Hu-p50 (Homo sapiens, UniProt P19838 7-356).

Numbering of substitutions follows the chain as printed.

Chain of GST-Hu-p50 (P19838 7-356): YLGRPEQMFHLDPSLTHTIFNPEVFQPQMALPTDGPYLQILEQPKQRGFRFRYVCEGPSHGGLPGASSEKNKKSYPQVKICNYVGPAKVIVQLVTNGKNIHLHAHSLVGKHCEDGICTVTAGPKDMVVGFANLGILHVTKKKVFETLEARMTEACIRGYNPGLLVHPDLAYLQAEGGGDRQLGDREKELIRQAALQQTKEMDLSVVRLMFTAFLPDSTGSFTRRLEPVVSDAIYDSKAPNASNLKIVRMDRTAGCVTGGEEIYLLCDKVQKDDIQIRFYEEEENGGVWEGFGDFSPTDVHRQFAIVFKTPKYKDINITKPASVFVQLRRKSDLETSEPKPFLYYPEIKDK

Regarding “CCGATTAACATCAAGAAGTCCCCTGATGTTAATCGGGTCTTGATTCGCTTGACGCTGCTG”, the binding signal in the experiment with GST-Ap-NF-kB RHD stood at 7.72 z-score; in experiment [1], 7.86 z-score; in experiment [2] it was 7.55 z-score; with GST-Co-NF-kB it was 3.14 z-score; in the experiment with GST-Dm-Relish, 7.58 z-score; with GST-Aq-NF-kB it was 6.79 z-score. Moreover, the binding signal in the experiment with GST-Hu-p50 worked out at 6.73 z-score.

On to “CCGATTAACATCACCGTTTCCCCTGATGTTAATCGGGTCTTGATTCGCTTGACGCTGCTG”, for which the binding signal is 6.05 z-score with GST-Ap-NF-kB RHD; 6.66 z-score in experiment [1]; 9.86 z-score in experiment [2]; 7.95 z-score in the experiment with GST-Co-NF-kB; 2.77 z-score with GST-Dm-Relish; 4.66 z-score with GST-Aq-NF-kB. In the experiment with GST-Hu-p50, this sequence gave a binding signal of 5.1 z-score.

Consider “CCGATTAACATCAGAAAATCCCCTGATGTTAATCGGGTCTTGATTCGCTTGACGCTGCTG”, for which the binding signal with GST-Ap-NF-kB RHD came out at 10.4 z-score; in experiment [1] it was 12 z-score; in experiment [2] it was 13.8 z-score; in the experiment with GST-Co-NF-kB, 4.89 z-score; in the experiment with GST-Dm-Relish, 9.8 z-score; with GST-Aq-NF-kB, 8.95 z-score. Moreover, in the experiment with GST-Hu-p50, the binding signal amounted to 8.46 z-score.

As to “CCGATTAACATCAGGGGAACCACTGATGTTAATCGGGTCTTGATTCGCTTGACGCTGCTG”, the binding signal in the experiment with GST-Ap-NF-kB RHD was determined as 7.59 z-score; in experiment [1] it was 6.92 z-score; in experiment [2], 7.26 z-score; in the experiment with GST-Co-NF-kB it was 5.2 z-score; in the experiment with GST-Dm-Relish, 10.4 z-score; with GST-Aq-NF-kB it was 7.58 z-score. The binding signal with GST-Hu-p50 is 5.33 z-score.

As for “CCGATTAACATCAGGGAATATACTGATGTTAATCGGGTCTTGATTCGCTTGACGCTGCTG”, the binding signal with GST-Ap-NF-kB RHD came out at 3.5 z-score; in experiment [1], 3.81 z-score; in experiment [2] it was 4.1 z-score; with GST-Co-NF-kB, 3.18 z-score; with GST-Dm-Relish, 4.01 z-score; with GST-Aq-NF-kB, 4.33 z-score. The sequence further showed a binding signal in the experiment with GST-Hu-p50 of 2.3 z-score.

Take “CCGATTAACATCAGGGACGTCCCTGATGTTAATCGGGTCTTGATTCGCTTGACGCTGCTG”: the binding signal with GST-Ap-NF-kB RHD is 7.37 z-score; in experiment [1] it was 7.13 z-score; in experiment [2], 4.26 z-score; in the experiment with GST-Co-NF-kB it was 1.08 z-score; with GST-Dm-Relish, 6.25 z-score; with GST-Aq-NF-kB, 8.52 z-score. In addition, in the experiment with GST-Hu-p50, the binding signal is 4.54 z-score.

For “CCGATTAACATCAGAGCTCCCCCTGATGTTAATCGGGTCTTGATTCGCTTGACGCTGCTG”, the binding signal with GST-Ap-NF-kB RHD was 5.05 z-score; in experiment [1] it was 4.31 z-score; in experiment [2] it was 4.32 z-score; with GST-Co-NF-kB, 5.45 z-score; in the experiment with GST-Dm-Relish it was 1.98 z-score; with GST-Aq-NF-kB, 3.98 z-score. Further, in the experiment with GST-Hu-p50, the binding signal is 4.94 z-score.

On to “CCGATTAACATCAGGAATCCCCATGATGTTAATCGGGTCTTGATTCGCTTGACGCTGCTG”, for which the binding signal was determined as 8.61 z-score in the experiment with GST-Ap-NF-kB RHD; 8.08 z-score in experiment [1]; 7.76 z-score in experiment [2]; 3.4 z-score in the experiment with GST-Co-NF-kB; 9.13 z-score with GST-Dm-Relish; 6.35 z-score with GST-Aq-NF-kB. Besides, in the experiment with GST-Hu-p50, the binding signal is 6.22 z-score.

Turning to “CCGATTAACATCAGGGGGGAGTATGATGTTAATCGGGTCTTGATTCGCTTGACGCTGCTG”, the binding signal in the experiment with GST-Ap-NF-kB RHD was found to be 6.07 z-score; in experiment [1], 5.01 z-score; in experiment [2] it was 5.11 z-score; with GST-Co-NF-kB, 6.88 z-score; with GST-Dm-Relish, 3.7 z-score; with GST-Aq-NF-kB, 4.54 z-score. The sequence further registered a binding signal with GST-Hu-p50 of 6.15 z-score.

As to “CCGATTAACATCAAAAGTCCCCATGATGTTAATCGGGTCTTGATTCGCTTGACGCTGCTG”, the binding signal was determined as 7.92 z-score with GST-Ap-NF-kB RHD; 7.91 z-score in experiment [1]; 7.59 z-score in experiment [2]; 3.45 z-score in the experiment with GST-Co-NF-kB; 8.38 z-score with GST-Dm-Relish; 7.23 z-score with GST-Aq-NF-kB. Besides, the binding signal with GST-Hu-p50 turned out to be 6.84 z-score.

In the case of “CCGATTAACATCACGGGGGAAAATGATGTTAATCGGGTCTTGATTCGCTTGACGCTGCTG”, the binding signal with GST-Ap-NF-kB RHD was 6.86 z-score; in experiment [1] it was 6.21 z-score; in experiment [2], 9.47 z-score; in the experiment with GST-Co-NF-kB, 11.7 z-score; with GST-Dm-Relish it was 4.45 z-score; with GST-Aq-NF-kB, 5.8 z-score. Further, in the experiment with GST-Hu-p50, the binding signal is 6.51 z-score.

For “CCGATTAACATCAAAAGGGGATATGATGTTAATCGGGTCTTGATTCGCTTGACGCTGCTG”, the binding signal with GST-Ap-NF-kB RHD amounted to 4.87 z-score; in experiment [1] it was 5.63 z-score; in experiment [2], 7.56 z-score; with GST-Co-NF-kB, 2.09 z-score; with GST-Dm-Relish, 2.06 z-score; in the experiment with GST-Aq-NF-kB, 3.8 z-score. In the experiment with GST-Hu-p50, this sequence registered a binding signal of 4.41 z-score.
